Reference: PubChem BioAssay (NCATS)
“And” between values parts separate entries of the source, which are not always exact repeats. Equal entries are not always repeated. Records with an inconclusive call do not appear. Where a call stands in place of a potency, no number is given. Unmarked numbers belong to inactive results. The source made the active and inactive calls. The call rests on the fitted dose curve; in most records, active means well fitted curve in the direction sought with a large enough effect; inconclusive means small, poorly fitted or top-dose-only effect, or another doubt; inactive means no such curve, though single readings can be large; an effect the other way counts as inactive or inconclusive.

Tests used:
[1] = qHTS Assay for Identifying Gametocytocidal Compounds (AID 743244);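 further: actives lower the fluorescent signal which means gametocytes are killed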; conditions: P. falciparum 3D7 stage III-V gametocytes, alamarBlue, 72 h; max response: active compounds read low
Summary of the method: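 In this qHTS viability screen, late-stage 3D7 gametocytes are incubated with compound for 72 h, then with alamarBlue for 24 h; reduced resorufin fluorescence marks killing.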

[2] = qHTS assay to identify small molecule inhibitors of chordoma cells - UCH-1 (AID 1259355); further: nearly all actives have a fitted effect of over 55% in size
Summary of the method: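 Luminescent ATP read-out (CellTiter-Glo, 30min at room temperature) measured viability of UCH-1 cells exposed for 48hr to test drugs at 15 concentrations, co-dosed with a five-agent combination of auranofin, camptothecin, doxorubicin, rubitecan and topotecan.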

[3] = qHTS assay to identify small molecule inhibitors of chordoma cells - UCH-2 (AID 1259356); further: series mostly up to about 46 µM
[4] = P-glycoprotein substrates identified in KB-8-5-11 adenocarcinoma cell line, qHTS therapeutic library screen (AID 1346987); conditions: outcome: dose series up to 44.5 µM unless noted; further: nearly all actives have a fitted effect of over 65% in size; further: potency means the concentration at half of the fitted maximal effect
Summary of the method: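 KB-8-5-11, a colchicine-selected P-gp-overexpressing KB-3-1 subline, was grown without colchicine for the assay. Cells were seeded at 500 cells/well, dosed in concentration-response and incubated 72 h at 37 degree C, 5% CO2. Viability was read by CellTiter-Glo luminescence.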

SMILES	max response [1]	Potency [2]	Potency [3]	Potency [4]
CN1c2c(nc(N)[nH]c2=O)NCC1CNc1ccc(C(=O)NC(CCC(=O)O)C(=O)O)cc1 (stereo not given)	15.5%	inactive	inactive	inactive
CCCCC/C=C\CCC(=O)N[C@H]1[C@H](Oc2c3cc4cc2Oc2ccc(cc2Cl)[C@@H](O[C@@H]2O[C@H](CO)[C@@H](O)[C@H](O)[C@H]2NC(C)=O)[C@@H]2NC(=O)[C@H](NC(=O)[C@@H]4NC(=O)[C@H]4NC(=O)[C@@H](Cc5ccc(c(Cl)c5)O3)NC(=O)[C@H](N)c3ccc(O)c(c3)Oc3cc(O)cc4c3)c3ccc(O)c(c3)-c3c(O[C@H]4O[C@H](CO)[C@@H](O)[C@H](O)[C@@H]4O)cc(O)cc3[C@@H](C(=O)O)NC2=O)O[C@H](CO)[C@@H](O)[C@@H]1O	-6.11%	inactive	inactive	inactive
CSCCC(N)C(=O)O (stereo not given)	-5.15%	inactive	inactive	inactive
CO[C@H]1C=CO[C@@]2(C)Oc3c(C)c(O)c4c(O)c(cc(O)c4c3C2=O)NC(=O)/C(C)=C\C=C/[C@H](C)[C@H](O)[C@@H](C)[C@@H](O)[C@@H](C)[C@H](OC(C)=O)[C@@H]1C	-6.86%	inactive	inactive	inactive
OCCCNc1ccccc1	-7.9%	inactive	inactive	inactive
O=P(O)(O)OP(=O)(O)OP(=O)(O)O	1.26%	inactive	inactive	inactive
CCCCCCCCCCCC(=O)OCC(O)CO (stereo not given)	3.54%	inactive	inactive	inactive
O=c1[nH]c(=O)n([C@H]2C[C@H](O)[C@@H](CO)O2)cc1/C=C/Br	6.97%	inactive	inactive	inactive
CC1(O)CCC(C(C)(C)O)CC1 (stereo not given)	5.51%	inactive	inactive	inactive
CNC(=O)OCc1cccc(COC(=O)NC)n1	8.67%	inactive	inactive	inactive
O=C(Cc1cccs1)N[C@@H]1C(=O)N2C(C(=O)[O-])=C(C[n+]3ccccc3)CS[C@H]12	7.46%	inactive	inactive	inactive
CC(=O)NCCCS(=O)(=O)O	7.56%	inactive	inactive	inactive
F[Si-2](F)(F)(F)(F)F	2.76%	inactive	inactive	inactive
CC(C)C[C@H](NC(=O)[C@@H](COC(C)(C)C)NC(=O)[C@H](Cc1ccc(O)cc1)NC(=O)[C@H](CO)NC(=O)[C@H](Cc1c[nH]c2ccccc12)NC(=O)[C@H](Cc1cnc[nH]1)NC(=O)[C@@H]1CCC(=O)N1)C(=O)N[C@@H](CCCN=C(N)N)C(=O)N1CCC[C@H]1C(=O)NNC(N)=O	16.2% and -4.65%	inactive	inactive	inactive
NC[C@@H]1CC[C@@H](N)[C@@H](O[C@H]2[C@H](O)[C@@H](O[C@H]3O[C@H](CO)[C@@H](O)[C@H](N)[C@H]3O)[C@H](N)C[C@@H]2N)O1	4.25%	inactive	inactive	inactive
O=C(O)[C@H]1CN(C/C=C/P(=O)(O)O)CCN1	12.3%	inactive	inactive	inactive
NCC[C@H](O)C(=O)N[C@@H]1C[C@H](N)[C@@H](O[C@H]2O[C@H](CN)[C@@H](O)[C@H](O)[C@H]2O)[C@H](O)[C@H]1O[C@H]1O[C@H](CO)[C@@H](O)[C@H](N)[C@H]1O	-2.69%	inactive	inactive	inactive
Cc1ncc(C[n+]2csc(CCOP(=O)(O)O)c2C)c(N)n1	-3.97%	inactive	inactive	inactive
COc1ccc(C[C@H](C)NC[C@@H](O)c2ccc(O)c(NC=O)c2)cc1	-5.27%	inactive	inactive	inactive
NCC[C@H](O)C(=O)N[C@@H]1C[C@H](N)[C@@H](O[C@H]2O[C@H](CN)CC[C@H]2N)[C@H](O)[C@H]1O[C@H]1O[C@H](CO)[C@@H](O)[C@H](N)[C@H]1O	-1.8%	inactive	inactive	inactive
CC(C)c1ncc([N+](=O)[O-])n1C	3.27%	inactive	inactive	inactive
CC1CC(OC(=O)C(O)c2ccccc2)CC(C)(C)C1 (stereo not given)	25%	inactive	inactive	inactive
Cc1cccc(C)c1Nc1ncccc1C(=O)O	11.3%	inactive	inactive	inactive
CO[C@@]1(NC(=O)C2SC(=C(C(N)=O)C(=O)O)S2)C(=O)N2C(C(=O)O)=C(CSc3nnnn3C)CS[C@@H]21 (stereo not given in full)	10.6%	inactive	inactive	inactive
CCc1cn([C@H]2C[C@H](O)[C@@H](CO)O2)c(=O)[nH]c1=O	16.3%	inactive	inactive	inactive
CCOC(=O)c1c[nH]c2cc(OCC(C)C)c(OCC(C)C)cc2c1=O	-10.7%	inactive	inactive	inactive
Cc1cc(O)c2c(c1)O[C@@]1(C)CC[C@H]3C(C)(C)CCCC34CO[C@@H]2[C@H]41 (stereo not given in full)	20.1%	inactive	inactive	inactive
c1ccc2c(c1)OCC(CN1CCCCC1)O2 (stereo not given)	-2.04%	inactive	inactive	inactive

SMILES	max response [1]	Potency [2]	Potency [3]	Potency [4]
CC(=O)[C@@]1(O)CC[C@H]2[C@@H]3C=C(Cl)C4=CC(=O)[C@@H]5C[C@@H]5[C@]4(C)[C@H]3CC[C@@]21C	3.29%	inactive	inactive	inactive
CCCOc1cc(N)ccc1C(=O)OCCN(CC)CC	-20.2%	inactive	inactive	inactive
CC(CC=O)CCCC(C)(C)O (stereo not given)	6.46%	inactive	inactive	inactive
O=S(=O)(O)CC(S)CS (stereo not given)	3.76%	inactive	inactive	inactive
CC[C@@H](C)[C@H](N)C(=O)O	-5.92%	inactive	inactive	inactive
CCCc1ccc(C(=O)O)cc1	0.792%	inactive	inactive	inactive
c1ccc(-n2cnnn2)cc1	0.811%	inactive	inactive	inactive
C/C(=C\C(=O)OCCCCCCCCC(=O)O)C[C@@H]1OC[C@H](C[C@@H]2O[C@H]2[C@@H](C)[C@H](C)O)[C@@H](O)[C@H]1O	-6.76%	inactive	inactive	inactive
COC(=O)CCC[N+](C)(C)C	-8.11%	inactive	inactive	inactive
COC(=O)[C@@H](N)CS	0.957%	inactive	inactive	inactive
CC1=C(/C=C/C(C)=C/C=C/C(C)=C/C(=O)Oc2c(C)c(C)c3c(c2C)CC[C@@](C)(CCC[C@H](C)CCC[C@H](C)CCCC(C)C)O3)C(C)(C)CCC1	0.0927%	inactive	inactive	inactive
CC(O)[C@H]1CC[C@H]2[C@@H]3CC[C@@H]4C[C@@H](O)CC[C@]4(C)[C@H]3CC[C@]12C (stereo not given in full)	4.2%	inactive	inactive	6.51 µM (active)
CC(C)(C)CC(C)(C)c1cc(Cc2cc(C(C)(C)CC(C)(C)C)cc(-n3nc4ccccc4n3)c2O)c(O)c(-n2nc3ccccc3n2)c1	-7%	inactive	inactive	inactive
COc1c(O[C@@H]2O[C@H](CO)[C@@H](O)[C@H](O)[C@H]2O)cc2c(c1OC)-c1ccc(SC)c(=O)cc1[C@@H](NC(C)=O)CC2	22%	inactive	inactive	inactive
Cc1ccc(C(C)(C)c2ccc(C)cc2)cc1	17%	inactive	inactive	inactive
CC(C)CCCC(C)NC(C)C (stereo not given)	15.9%	inactive	inactive	inactive
O=C(O)CCC/C=C\C[C@@H]1[C@@H](/C=C/[C@@H](O)COc2cccc(C(F)(F)F)c2)[C@H](O)C[C@@H]1O	7.42%	inactive	inactive	inactive
CC(C)=CCC/C(C)=C/CC/C(C)=C/CC/C=C(\C)CC/C=C(\C)CCC=C(C)C	-7.41% and 5.06%	inactive	inactive	inactive
Cc1cc(C(=O)NCCc2ccc(S(=O)(=O)NC(=O)NN3CCCCCC3)cc2)no1	4.46%	inactive	inactive	inactive
CCC(Oc1ccccc1)C(=O)N[C@@H]1C(=O)N2[C@@H]1SC(C)(C)[C@@H]2C(=O)O (stereo not given in full)	14.1%	inactive	inactive	inactive
O=C(O)[C@@H]1C[C@H](CP(=O)(O)O)CCN1	11.7%	inactive	inactive	inactive
CN1C(=O)C[C@@H](C(=O)N[C@@H](Cc2cnc[nH]2)C(=O)N2CCC[C@H]2C(N)=O)NC1=O	5.88%	inactive	inactive	inactive
C[C@]12CC[C@@H]3c4ccc(O)cc4CC[C@H]3[C@@H]1CC[C@@H]2OP(=O)(O)O	-0.293%	inactive	inactive	20.6 µM (active)
OC[C@@H](O)C(O)[C@H](O)CO	3.78%	inactive	inactive	inactive
CC(C)[C@@H](N)C(=O)O	7.16%	inactive	inactive	inactive
CCOC(=O)[C@H](CS)NCCN[C@@H](CS)C(=O)OCC	2.46%	inactive	inactive	inactive
CC(C)C[C@H](NC(=O)[C@@H](Cc1c[nH]c2ccccc12)NC(=O)[C@H](Cc1ccc(O)cc1)NC(=O)[C@H](CO)NC(=O)[C@H](Cc1c[nH]c2ccccc12)NC(=O)[C@H](Cc1cnc[nH]1)NC(=O)[C@@H]1CCC(=O)N1)C(=O)N[C@@H](CCCN=C(N)N)C(=O)N1CCC[C@@H]1C(=O)NCC(N)=O	-1.22%	inactive	inactive	inactive
